The results in this text go back to PubChem BioAssay.

The source made the active and inactive calls.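 The calls were made as follows, unless noted: active = inhibition of the reporter signal at or above 50%; inactive = inhibition below 50%.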

A short description of assay [1]: inhibitors of TNFa-induced NFkB p65 translocation, primary screen, imaging, HUVEC, MLSMR starter and 10KST1 sets (AID 438;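 active = inhibition above 20% together with a positive visual image hit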;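 also: compound added about 3h40 before a 20 min TNFalpha stimulation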;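 as to inhibition: signal is the nuclear over cytoplasmic p65 intensity ratio per well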). Particulars: HUVEC TNFa-induced p65 nuclear translocation; cell count: measured here: nuclei count (cytotoxicity indicator), at 2.08 µM; inhibition: at 2 µM, stronger effect = higher value, 0% TNFa-plus-vehicle, 100% no-TNFa wells.
Assay [2] is described as follows: reduction of polyQ htt aggregates in cells – imaging, exon1htt(103Q)mCFP cells, high-content imaging, primary screen (AID 483;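 active = visual image review flags a hit and inhibition of aggregation exceeds 20%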;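 also: compound exposure lasted 3 days before fixation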;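 as to nuclei count: percent of the per-plate median nuclei count of sample wells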). Particulars: exon1htt(103Q)mCFP cell line, aggregate imaging, at 2 µM; inhibition of aggregation: stronger effect = higher value; nuclei count: measured here: cell count, toxicity.
Assay [3] can be described thus: endothelial E-selectin expression blockers – imaging, HUVEC, immunofluorescence, MLSMR starter and 10KST1 sets, primary screen (AID 487;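 active = visually confirmed hit in the image check and inhibition above 20%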;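 as to inhibition: signal is fraction of cell area covered by stained E-selectin grains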;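 as to nuclei count: 100% = median nuclei count of all wells on the same plate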). Particulars: HUVEC TNFalpha-induced E-selectin immunofluorescence imaging, at 2 µM; inhibition: stronger effect = higher value; nuclei count: measured here: cell number, toxicity.
Assay [4] deals with Voltage-gated potassium channel subunit beta-2 (Rattus norvegicus) (UniProt P62483). Briefly: inhibitors of rat Kvbeta2 reductase activity – biochemical, NADPH fluorescence, primary screen (AID 622;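 active = fluorescence slope higher than the sample average by over 3 SD, cut at about -0.22 in these data, passing the limit was not always enough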;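 also: slope of raw intensity against log time taken from 70 to 1610 s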). Particulars: recombinant KvBeta, 4-cyanobenzaldehyde reduction, at 10 µM, stronger effect = higher value.
Sequence of Voltage-gated potassium channel subunit beta-2 (Rattus norvegicus) (P62483 whole entry, looked up): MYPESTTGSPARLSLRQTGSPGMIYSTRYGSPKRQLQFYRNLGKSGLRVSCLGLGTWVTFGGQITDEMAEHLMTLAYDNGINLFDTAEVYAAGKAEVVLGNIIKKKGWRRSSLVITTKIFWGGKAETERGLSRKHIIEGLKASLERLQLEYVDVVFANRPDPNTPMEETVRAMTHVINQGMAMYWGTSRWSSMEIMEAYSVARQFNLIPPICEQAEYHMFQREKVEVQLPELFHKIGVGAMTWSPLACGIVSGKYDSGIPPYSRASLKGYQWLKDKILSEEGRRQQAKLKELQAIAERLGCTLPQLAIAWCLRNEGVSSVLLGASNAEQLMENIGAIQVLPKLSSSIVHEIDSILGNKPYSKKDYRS
Assay [5] has the same target. As to the kind of experiment: enhancers of rat Kvbeta2 NADPH turnover – biochemical, NADPH fluorescence, primary screen (AID 623;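 active = NADPH fluorescence slope more negative than the mean of all samples by about 3 SD, 99.7% confidence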;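 also: fluorescence intensity change per second fitted from 20 to 320 s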). Particulars: Recombinant KvBeta, NADPH fluorescence decrease slope, 10 min; at 10 µM; stronger effect = lower value.
Assay [6] addresses Alpha-2C adrenergic receptor (Homo sapiens) (UniProt P18825). As to the kind of experiment: compounds altering alpha2C-coupled GIRK flux – cell-based, HEK293 alpha2C/GIRK1/2, thallium flux, primary screen (AID 624;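 active = fluorescence slope after compound addition differing from the mean of all screened samples at 99.7% confidence, in either direction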;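 also: slope of fluorescence ratio to pre-addition baseline per second over 15 to 24 s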). Particulars: thallium flux BTC fluorescence, at 10 µM, actives lie on both sides.
A short description of assay [7]: blockers of RIG-like receptor reporter activation – cell-based, Sendai virus stimulus, luciferase, 10K MLSCN set, TLR/RLR signaling modifier project, primary screen (AID 602276;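 active = inhibition at or above 50% at 10 µM; inactive = inhibition below 50%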;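 also: firefly luciferase from ISG56 promoter only with Renilla not read in this screen; 0% = Sendai virus plus DMSO and 100% = medium plus DMSO without virus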). Particulars: HEK293 RL24 IRF3 luciferase reporter, at 10 µM, stronger effect = higher value.
Assay [8] in a line: TLR3 IRF3 reporter activation blockers – cell-based, poly I:C stimulus, luciferase, 10K MLSCN set, primary screen (AID 602277). Particulars: HEK293-TLR3 RL24 IRF3 luciferase reporter, at 10 µM, stronger effect = higher value. Background: A reporter such as luciferase makes a cellular process visible.

Sequence of Alpha-2C adrenergic receptor (Homo sapiens) (P18825 whole entry, looked up): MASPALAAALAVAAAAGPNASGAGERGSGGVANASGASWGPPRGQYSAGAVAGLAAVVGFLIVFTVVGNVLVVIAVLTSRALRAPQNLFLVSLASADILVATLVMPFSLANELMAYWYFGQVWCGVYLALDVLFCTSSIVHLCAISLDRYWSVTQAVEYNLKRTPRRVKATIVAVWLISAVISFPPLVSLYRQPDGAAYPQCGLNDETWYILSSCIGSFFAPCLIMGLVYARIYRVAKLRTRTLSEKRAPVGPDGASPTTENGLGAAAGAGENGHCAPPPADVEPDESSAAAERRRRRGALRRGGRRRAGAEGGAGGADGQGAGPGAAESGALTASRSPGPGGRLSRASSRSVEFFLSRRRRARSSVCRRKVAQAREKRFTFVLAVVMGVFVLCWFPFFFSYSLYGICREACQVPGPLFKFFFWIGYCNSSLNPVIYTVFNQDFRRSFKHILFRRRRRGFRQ

For `CCOC(=O)N1CCC(NC(=O)Cn2c3c(c(-c4ccccc4Cl)cc2=O)CCC3)CC1`, in assay [1], the cell count is 528. Besides, the inhibition was -3.3% (inactive) in assay [1], -105% (inactive) in assay [3], 9.23% (inactive) in assay [7] and 30.1% (inactive) in assay [8]. In addition, in assay [2], the inhibition of aggregation was 4.5% (inactive). Further, the nuclei count in assay [2] was determined as 98.3%; in assay [3] it was 120%. Also, the fluorescence slope in assay [4] is -0.54 (inactive). In addition, the NADPH fluorescence slope in assay [5] was -2.2e-05 (inactive). In assay [6], the slope is 0.00573 (inactive).

As to `Cn1c(=N)c(S(=O)(=O)c2ccc(Cl)cc2)cc2c(=O)n3ccccc3nc21`, the cell count in assay [1] was determined as 294. For the same compound, the inhibition is 1.6% (inactive) in assay [1], 10.2% (inactive) in assay [3], 8.16% (inactive) in assay [7] and 40.1% (inactive) in assay [8]. Also, in assay [2], the inhibition of aggregation is -0.4% (inactive). Also, the nuclei count is 97.1% in assay [2] and 94.5% in assay [3]. In addition, the fluorescence slope in assay [4] is -0.405 (inactive). For the same compound, the NADPH fluorescence slope in assay [5] was -4.7e-05 (inactive). Moreover, in assay [6], the slope is 0.00398 (inactive).

As to `CCCCCn1c(CN2CCN(C)CC2)nc2c1c(=O)n(C)c(=O)n2C`, the cell count in assay [1] was determined as 521. In addition, the inhibition in assay [1] was -1.4% (inactive); in assay [3] it was 0.3% (inactive); in assay [7] it was 1.18% (inactive); in assay [8], 43.6% (inactive). Also, the inhibition of aggregation in assay [2] is -17.1% (inactive). For the same compound, the nuclei count in assay [2] was found to be 95.8%; in assay [3] it was 93.2%. Also, in assay [4], the fluorescence slope is -0.571 (inactive). For the same compound, the NADPH fluorescence slope in assay [5] is -3e-06 (inactive). The slope in assay [6] is 0.00637 (inactive).

As for `Cn1cnc(S(=O)(=O)NCc2cccs2)c1`, the cell count in assay [1] amounted to 417. For the same compound, the inhibition in assay [1] is 10.8% (inactive); in assay [3] it was -43.8% (inactive); in assay [7] it was -2.25% (inactive); in assay [8], 6.69% (inactive). Moreover, the inhibition of aggregation in assay [2] is -26.8% (inactive). Further, the nuclei count turned out to be 101% in assay [2] and 132% in assay [3]. Further, the fluorescence slope in assay [4] was -0.541 (inactive). Moreover, in assay [5], the NADPH fluorescence slope was 3.3e-05 (inactive). For the same compound, the slope in assay [6] was 0.00567 (inactive).

`CCOC(=O)c1c(C)[nH]c(C(=O)CSc2nc3ccccc3o2)c1C`: the cell count in assay [1] turned out to be 479. Besides, the inhibition in assay [1] is 10.6% (inactive); in assay [3] it was 28.7% (inactive); in assay [7] it was -1.31% (inactive); in assay [8] it was 0.358% (inactive). The inhibition of aggregation in assay [2] was -23.1% (inactive). The nuclei count in assay [2] was 107%; in assay [3] it was 94.5%. In addition, the fluorescence slope in assay [4] was -0.3 (inactive). The NADPH fluorescence slope in assay [5] is 1.8e-05 (inactive). Besides, in assay [6], the slope was 0.00682 (inactive).

As to `Cc1cccc(N2C(=O)CC(N3CCN(C(=O)c4ccccc4)CC3)C2=O)c1` (centres undefined), in assay [1], the cell count worked out at 408. Moreover, the inhibition in assay [1] is 19.1% (inactive); in assay [3], -12.6% (inactive); in assay [7], 10.6% (inactive); in assay [8] it was 16.7% (inactive). Besides, the inhibition of aggregation in assay [2] is 1.1% (inactive). Further, the nuclei count in assay [2] was determined as 106%; in assay [3], 118%. In addition, the fluorescence slope in assay [4] was -0.412 (inactive). Further, in assay [5], the NADPH fluorescence slope is -0.000104 (inactive). Besides, in assay [6], the slope is 0.00671 (inactive).

As for `COc1ccc(-c2nc3cc(NC(=O)Cc4ccc(OC)c(OC)c4)ccc3o2)cc1`, the cell count in assay [1] worked out at 581. For the same compound, the inhibition in assay [1] is -25.3% (inactive); in assay [3] it was -13.5% (inactive); in assay [7] it was -9.84% (inactive); in assay [8], -114% (inactive). Besides, the inhibition of aggregation in assay [2] was -10.5% (inactive). Besides, the nuclei count in assay [2] turned out to be 88.5%; in assay [3], 114%. In addition, in assay [4], the fluorescence slope is -0.468 (inactive). Also, the NADPH fluorescence slope in assay [5] was -4.6e-05 (inactive). Also, the slope in assay [6] is 0.00505 (inactive).

In the case of `CCCc1cc(C(=O)Nc2ccccc2SC)no1`, in assay [1], the cell count came to 849. Besides, the inhibition in assay [1] was 5.8% (inactive); in assay [3] it was -35.7% (inactive); in assay [7] it was -22% (inactive); in assay [8] it was -51.6% (inactive). Besides, the inhibition of aggregation in assay [2] was -12.6% (inactive). For the same compound, the nuclei count worked out at 108% in assay [2] and 121% in assay [3]. The fluorescence slope in assay [4] was -0.597 (inactive). In addition, the NADPH fluorescence slope in assay [5] was -2.4e-05 (inactive). In addition, in assay [6], the slope is 0.00474 (inactive).

`O=C(Nc1ccccc1)N(O)c1ccc(Cl)cc1`: in assay [1], the cell count stood at 284. Further, the inhibition in assay [1] is -11.4% (inactive); in assay [3] it was 44.1% (inactive); in assay [7] it was -39.6% (inactive); in assay [8], -78.3% (inactive). For the same compound, the inhibition of aggregation in assay [2] was 38.9% (active). The results for the nuclei count in assay [2] and in assay [3] were 90.3% and 85.6%, respectively. In assay [4], the fluorescence slope was -0.378 (inactive). Besides, the NADPH fluorescence slope in assay [5] is -7.1e-05 (inactive). For the same compound, in assay [6], the slope is 0.00373 (inactive).

For the compound `N#CC1=C(N)C(C#N)(C#N)[C@H](c2ccsc2)[C@H]2COCC=C12`, in assay [1], the cell count stood at 337. Also, the inhibition is 5.5% (inactive) in assay [1], 8.2% (inactive) in assay [3], 16.8% (inactive) in assay [7] and 25.2% (inactive) in assay [8]. Moreover, in assay [2], the inhibition of aggregation was 1.7% (inactive). Further, the nuclei count came to 98.1% in assay [2] and 93.1% in assay [3]. In addition, the fluorescence slope in assay [4] was -0.538 (inactive). In addition, the NADPH fluorescence slope in assay [5] is 2.1e-05 (inactive). For the same compound, in assay [6], the slope was 0.00495 (inactive).

Take `CCOc1ccc(C2C(C#N)=C(N)Oc3cc(C)n(Cc4ccco4)c(=O)c32)cc1OC` (centres undefined): the cell count in assay [1] is 746. The inhibition was 2.4% (inactive) in assay [1], -11.3% (inactive) in assay [3], 7.22% (inactive) in assay [7] and 11.1% (inactive) in assay [8]. Besides, in assay [2], the inhibition of aggregation is 9.6% (inactive). Besides, the nuclei count in assay [2] is 74%; in assay [3], 105%. In assay [4], the fluorescence slope is -0.491 (inactive). The NADPH fluorescence slope in assay [5] was -2e-05 (inactive). In addition, the slope in assay [6] was 0.00471 (inactive).

For the compound `O=[n+]1c2c(n([O-])c3cc(F)c(N4CCCC4)cc31)CCC2`, the cell count in assay [1] is 709. The inhibition was -9.4% (inactive) in assay [1], -98.9% (inactive) in assay [3], 0.0339% (inactive) in assay [7] and 0.593% (inactive) in assay [8]. Also, in assay [2], the inhibition of aggregation is 3% (inactive). In addition, the nuclei count was 78.5% in assay [2] and 123% in assay [3]. The fluorescence slope in assay [4] is -0.574 (inactive). For the same compound, the NADPH fluorescence slope in assay [5] was -5.8e-06 (inactive). The slope in assay [6] was 0.00378 (inactive).

For the compound `COc1ccc(OC)c(-c2nc3c(C)n[nH]c(=O)c3[nH]2)c1`, the cell count in assay [1] amounted to 536. The inhibition is 10.3% (inactive) in assay [1], 9.1% (inactive) in assay [3], 8.37% (inactive) in assay [7] and 20.2% (inactive) in assay [8]. In assay [2], the inhibition of aggregation was 13% (inactive). Further, the nuclei count in assay [2] worked out at 18.1%; in assay [3], 118%. The fluorescence slope in assay [4] is -0.423 (inactive). For the same compound, in assay [5], the NADPH fluorescence slope was -6.2e-05 (inactive). Also, the slope in assay [6] is 0.00496 (inactive).

Consider `COc1cccc(C(=O)Nc2cc(C)c3c(=O)oc4ccccc4c3n2)c1`, for which, in assay [1], the cell count turned out to be 526. The inhibition in assay [1] was 0.3% (inactive); in assay [3], -0.1% (inactive); in assay [7], 10.3% (inactive); in assay [8], 22.2% (inactive). Also, the inhibition of aggregation in assay [2] was 9.3% (inactive). Moreover, the values for the nuclei count in assay [2] and in assay [3] were 93.9% and 92.8%, respectively. Further, in assay [4], the fluorescence slope is -0.429 (inactive). In assay [5], the NADPH fluorescence slope is -3.7e-05 (inactive). Besides, in assay [6], the slope is 0.00602 (inactive).

One may read the inhibition as the relative decrease from the control value, in per cent.
